# Measurements from PubChem BioAssay (NCI).
# This is part of a sample that, as a whole, favours compounds with a hit. Of some 83,000 tested, about 20% had one in any assay.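 Single-concentration screen, 48 h exposure, 96-well plates. Endpoint: percent growth. Below 10 = active.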 Values without a mark were called inactive. The source made the active and inactive calls.
# System: BT-549 breast
# Experiment: NCI-60 one-dose screen, 48 h (100 = growth as untreated, 0 = no growth, -100 = all killed)
# Conditions: 10 µM
row,Compound,growth
1,O=C(N/N=C/c1ccc(Cl)cc1)c1ccccc1Nc1cccc(C(F)(F)F)c1,60.2%
2,O=C(CSc1nccc(Nc2cccc3ccccc23)n1)c1ccc(Cl)cc1,102%
3,O=C(CSc1nnc(-c2cccnc2SCc2ccccc2)o1)Nc1nc(Cl)cc(Cl)n1,102%
4,Nc1nc(N)c(N)c(Nc2ccc(CCO)cc2)n1,99.9%
5,O=C(CNc1nnc(-c2cccnc2SCc2ccccc2)s1)Nc1nc(Cl)cc(Cl)n1,100%
6,CN(C)c1ccc(/C=N/NC(=O)c2ccccc2Nc2cccc(C(F)(F)F)c2)cc1,79.1%
7,CN1C(=O)C2(Nc3cc(Cl)ccc3S2)c2cc(Cl)ccc21 (stereo not given),80.1%
8,CC(C)(C)OC(=O)N1CCc2c(sc3ncnc(N/N=C/c4cccc5ccccc45)c23)C1,58.7%
9,COc1cc(CNC(=O)C2CSC3(C)c4ccccc4C(=O)N23)cc(OC)c1OC (stereo not given),108%
10,c1ccc(CSc2ncccc2-c2nnc(SCCN3CCOCC3)o2)cc1,112%
11,CC[N+](CC)=c1ccc2nc3c(cc(NCc4ccccc4)c4ccccc43)oc-2c1,39.4%
12,N#CC1=CC2CN(Cc3ccccc3)C1C1C(=O)N(c3ccccc3)C(=O)C21 (stereo not given),95%
13,COc1ccc(-c2nn(-c3cccc(Cl)c3)cc2-c2nc(N)[nH]c(=O)c2C#N)cc1,64%
14,COc1cc2cc(Oc3ccc(NC(=O)Nc4ccc(Cl)c(C(F)(F)F)c4)cc3)c(C)nc2cc1OC,-38.7% (active)
15,COc1cc2cc(Oc3ccc(NC(=O)Nc4ccc(Cl)c(Cl)c4)cc3)c(C)nc2cc1OC,28.1%
16,COc1cc(-c2nn(-c3cccc(NC(=O)NCCNS(=O)(=O)c4ccc(Cl)cc4)c3)cc2-c2ccncc2)ccc1Cl,-11.6% (active)
17,O=C(N/N=C/c1c(Cl)cccc1Cl)c1ccccc1Nc1cccc(C(F)(F)F)c1,81.3%
18,CC(=O)Nc1ccc(CC[C@H]2CCC/C=C/[C@@H]3C[C@H](O)C[C@H]3[C@H](O)/C=C/C(=O)O2)cc1,27.5%

row,Compound,growth
1,Cc1cc(Cl)ccc1Nc1nc(C(F)(F)F)ccc1C(=O)N/N=C/c1c(Cl)cccc1Cl,-15% (active)
2,CCOC(=O)CC(S(=O)(=O)c1ccccc1)S(=O)(=O)c1ccccc1,110%
3,Cc1cc(Cl)ccc1Nc1nc(C(F)(F)F)ccc1C(=O)N/N=C/c1cccc(O)c1,9.22% (active)
4,CC(C)=CCC/C(C)=C/CC/C(C)=C/CC/C=C(\C)CC/C=C(\C)CCC(=O)Nc1ccn(C2OC(CO)C(O)C2(F)F)c(=O)n1 (stereo not given),18.3%
5,COc1ccccc1/C=N\N/C(N)=N\N=C\c1ccccc1OC,-4.14% (active)
6,Cc1cc(CCNC=O)c(C)c2c1sc1ccccc12,96.9%
7,COc1ccc(-c2nc(-c3nc4ccc(C)cc4[nH]3)cc3c2[nH]c2ccccc23)cc1,71.7%
8,Cc1ccc(/C=C2/C(=O)N(C)c3ccc(S(=O)(=O)Nc4ccc(C(C)(C)C)cc4)cc32)s1,97.1%
9,c1ccc(/C(=N\Nc2ccc3ccccc3n2)c2ccccn2)cc1,12.3%
10,NC(N)=N/N=C(\N=Nc1ccccc1)c1ccc(Cl)cc1,67.2%
11,COc1cc(NC(=O)Nc2cnc(Nc3ccc(N4CCOCC4)cc3)nc2Oc2cccc(OC)c2)cc(OC)c1,28.8%
12,COc1cc(-c2nn(-c3cccc(NC(=O)CCN4CCN(c5ccccc5)CC4)c3)cc2-c2ccncc2)ccc1Cl,12.6%
13,OCC1OC(n2ccc3c(NO)ncnc32)C(O)C1O (stereo not given),-31.5% (active)
14,CCOC(=O)C1C(C(=O)OCC)C2C(=O)C3C(C(=O)OCC)C(C(=O)OCC)C3C(=O)C12 (stereo not given),109%
15,CCCCN(CCCC)C(=O)[C@H](CC)[C@@H]1CC[C@@H](C)[C@@H]([C@H](C)[C@@H](O)[C@@H](C)C(=O)[C@H](CC)C2O[C@]3(C=CC(=O)[C@]4(CC[C@@](C)([C@H]5CC[C@](O)(CC)[C@H](C)O5)O4)O3)[C@H](C)C[C@@H]2C)O1 (stereo not given in full),62.7%
16,COc1ccc(Cl)cc1Nc1nc(C(F)(F)F)ccc1C(=O)N/N=C/c1ccc(Cl)cc1,36.9%
17,CCCc1nc(C(C)(C)O)c(C(=O)O)n1Cc1ccc(-c2ccccc2-c2nn[nH]n2)cc1,103%
